# According to PubChem BioAssay (NCI):
# Compounds without any hit were thinned out: in the full panel of roughly 83,000, 20% have a hit.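 Cells were grown in 96-well plates and exposed to the test compound at a single concentration for 48 hours; results are reported as percent growth, with values below 10 considered active.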 Unmarked numbers belong to inactive results. Active and inactive are the calls of the source.
# System: MDA-MB-468 breast
# Experiment: NCI-60 one-dose screen, 48 h (100 = growth as untreated, 0 = no growth, -100 = all killed)
# Settings: 10 µM unless noted
row,SMILES,growth
1,O=[N+]([O-])c1cccc(-c2nc(-c3ccc(Cl)cc3Cl)cn2-c2ccccc2)c1,22.2%
2,COc1cc(/C=C\c2cc(OC)c(OC)c(OC)c2)cc(NS(=O)(=O)c2ccc(Cl)cc2)c1OC,19.1%
3,O=C(CSc1nc2ccccc2c(=O)n1-c1ccccc1)N/N=C/c1ccc(Oc2ccc(Cl)cc2)cc1,71.6%
4,N#CCCN1C/C(=C/c2ccc(Cl)cc2)C(=O)/C(=C/c2ccc(Cl)cc2)C1,-66.5% (active)
5,CCN(CC)CCNC(Cc1ccccc1)c1ccc(OCc2ccccc2)cc1 (stereo not drawn),66.4%
6,O=C(CCSc1nnc2n(Cc3ccccc3)c(=O)c3c4c(sc3n12)CCCC4)N1CCN(c2ccccc2)CC1,101%
7,CC(=O)O[C@H]1CC[C@@]2(C)[C@@H](CC[C@@H]3[C@@H]2CC(=O)[C@@]2(C)[C@H]3C[C@@H](C3CCCC3=O)[C@@H]2C(C)=O)C1 (stereo partly drawn),114%
8,Cc1ccc2c(/C=C/C(=O)c3cc(CN4CCOCC4)c(O)c4nc(C)ccc34)cc(CN3CCOCC3)c(O)c2n1,-40.4% (active)
9,COc1cccc(NC(=O)c2sc3nc(C)c(C(O)c4ccccc4)cc3c2N)c1 (stereo not drawn),14.3%
10,Oc1ccccc1C=NCC1CCC(CN=Cc2ccccc2O)CC1 (stereo not drawn),74.4%
11,C/C(=C\CCc1ccoc1)CC/C=C(\C)CCCN1CCC(CO)CC1,14.5%
12,N#C/C(=C\c1ccc(Br)cc1)c1cc2ccccc2[nH]1,82.8%
13,CC(=O)c1ccc2c3c(n(C)c2c1)CCCC3,77.9%
